Results from PubChem BioAssay AID1159506 (National Center for Advancing Translational Sciences (NCATS), 2015).
The full ranking holds about 59,000 sequences; the median of the read-out is about -0.00055, and the lowest 2% start at about -2. Many of the other results were omitted from the sample, so the lowest values are more common in it than they were.

Assay: Identification of proteins required for the processing of the EWS-FLI1 nascent transcript;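 further: robust z of luciferase light less the median z of siRNAs with the same seed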
Details: TC32 Ewing sarcoma NR0B1-luc vs CMV-luc (EWS-FLI1 target promoter against control promoter), 48 h; screened at 20 nM (by protocol)
Procedure: Ewing sarcoma (ES) cells depend on the EWS-FLI1 fusion transcription factor for cell survival. Using an assay of EWS-FLI1 activity and genome-wide siRNA screening we have identified proteins required for the processing of the EWS-FLI1 nascent transcript. Parallel genome-wide siRNA-mediated RNAi screens were conducted in Ewing sarcoma TC32 cell lines expressing a luciferase (luc) reporter protein driven by either the promoter of the EWS-FLI1 target gene NR0B1 (TC32-NR0B1-luc) or the CMV promoter (TC32-CMV-luc). Luciferase activity was assessed 48 hours post siRNA-transfection.
Twenty microl of serum-free media containing Lipofectamine RNAiMax (0.05 microl) was added to wells containing siRNA (0.8 pmol). Lipid and siRNA were allowed to complex for 45 min at ambient temperature before addition of 600 cells in RPMI-1640, 20% FBS to yield final transfection mixtures containing 20 nM siRNA in RPMI-1640, 10% FBS. Luciferase expression was measured using OneGlo (Promega, Madison, WI). The genome-wide screening campaign was conducted using Ambion's human genome library version 4.1 (Ambion, Austin TX). This library targets approximately 21000 human genes, three siRNAs per gene. Each siRNA is arrayed in an individual well of a 384-well plate. Parallel transfections were conducted in TC32-NR0B1-luc and TC32-CMV-luc cell lines and luciferase expression (OneGlo, Promega) was assayed 48 h later on a PerkinElmer Envision 2104 Multilabel plate reader (PerkinElmer, Waltham, MA). Qiagen's AllStars Negative control was incorporated on all screening plates for normalization (16 wells per plate). Qiagen, Germantown, MDsiGL4 was incorporated as a positive transfection control (16 wells per plate) on all plates. […] The raw luciferase data for the NR0B1- and CMV-luc screens were normalized and z-score-MAD transformed using standard methods (Chung et al., 2008). The miRNA-like seed sequence of every siRNA was determined and the median z-score for all siRNA sequences with the same seed sequence was calculated. This z-score was subtracted from the z-score associated with each siRNA with that seed sequence to generate a seed-adjusted z-score value (Z) that was used when the results for the three siRNAs corresponding to each gene were compared (Marine et al., 2012)

Row | Sequence | seed-corrected z-score
1 | UUUUUGAACAUGGUAACAG against RPL31P7 | 1.16
2 | AACCGGAUUAAGGAAAGUG against BTBD1 | -0.375
3 | UUGGAAGUCACAGUCAUCC against CST7 | -0.103
4 | AAAGAUCAAAUCUGAUUCC against MRPL19 | -0.8
5 | AUAGGUUCCUCUAUAUGUG against ZNF396 | 1.53
6 | UCAGAUUUCAGAUCUUUGA against ANXA11 | 0.136
7 | UUCCUUGAUAGGUAUGUAU against LOC388813 | -0.0267
8 | UAUCUUUAAAGUGUAUCUA against FAM230B | 0.596
9 | UAGUGCACCACGCAGGUCU against FKBP1A | 0.92
10 | UCAGGGCACAGCUAUAAGG against CPAMD8 | 0.0569
11 | UUAUUUAUUCCGUUCAUAU against UBE2V2 | -3.25
12 | UUAUGAACCCUGGAGCUCC against ADRB3 | 0.000803
13 | UUAAAUUCUUGGAAGUAGA against SCNN1B | 0.779
14 | UUCUAUUUAGGAGAGCUUC against RPS16P10 | -1.32
15 | UUAAGUAUUGGAUUUCAUA against DEFB116 | 0.226
16 | AACACGUUGCCUGUCUUUC against NUTM2A-AS1 | 0.413
17 | UUCAGGACAAUCUUGUUCC against UBL5 | -0.0381
18 | UUCCGGAACAUGAAGUGCC against DYRK1B | -0.257
19 | UGAGUGAUAGUCUAGACUC against SOX9-AS1 | 0.0191
20 | UGAGUGAAGUGCGAUAUCC against ELL | 0.176
21 | AAAUGAUUUAUAUCCCUGG against ABCC6P1 | -14.5
22 | UAGUAUGAAAAUAGAAGUC against BTBD8 | 0.167
23 | AUUAUGAGCAUGCAGGUUC against ANKRD6 | 1.1

Row | Sequence | seed-corrected z-score
24 | UGAUCUGUGACUGCUCUUC against AP2M1 | -2.2
25 | UUAGUGGUCAUGGGCUUCC against GTF2F1 | -0.176
26 | AAAUGAUCUGGUUUCCUUC against OLFML1 | -0.829
27 | UUCCCGUGAACCGUUGAUC against PNLIPRP3 | 0.389
28 | UUCGUAUUCAACUGACUGC against TCP11L1 | 1.06
29 | UUCCUUCUUAGGUUUCUUC against LRRC59 | 0.83
30 | ACAGGGUUAAAAUUGUCCG against M6PR | -0.318
31 | UCAUCUACCUGUAUUACCU against CDCA8 | -0.479
32 | UUGAAUUUAAGAGAAAGGA against NPR3 | 0.283
33 | UAUCCAGUACGUGAGGCCC against LRP5L | -1.82
34 | UCUUGUCGUAGUUCGUGGG against DUS3L | -2.02
35 | AAUCUCACAACAGUUAUGG against MTMR8 | 0.0648
36 | UAAGUUGCACUUUCCAUUC against ZNF266 | -3.46
37 | UCCUCGAAAAUCUCAAAGC against MYO1B | -0.441
38 | UUUGUUCUGGAUGCCCUGC against WARSP1 | 0.407
39 | UCAUGGGACGGCAUAACUG against SPDYE3 | -0.601
40 | UCCUGAACAGGCUUAUCCC against AXIN1 | 0.946
41 | UGACUUCACCCAGAAGCAC against SLC25A41 | -0.697
42 | AUCUCUUUUAUCAGGGUUG against VEGFB | -2.11
43 | UCAGGUACUCUAACACCGC against HIST1H2AC | -0.00982
44 | AACCGUUCCAUAUCAUCUC against BEX5 | 0.658
45 | UAGUUGUCAGUGAAGACUG against VIP | -2.09
46 | UAUGGGUCUACCGUCACAC against MIOS | -1.14

Row | Sequence | seed-corrected z-score
47 | AUACGUGUUCUCAAUGAUC against RNF121 | 0.696
48 | AUGUCCUUAAAUUCACUCU against GJB2 | -2.43
49 | AUUAGAACUACAGCUCUCG against LOC648999 | 0.638
50 | UGUCCAAUUAGGGACCAGC against SLF2 | -0.225
51 | UGGGUCAUGUGCUCUAUCC against HDGFL1 | -0.0953
52 | UCUGUUCUCGGUCAAAGAC against DCAF11 | -0.91
53 | AUGCUAGUCAAAAGAAUCG against FBXO40 | 0.266
54 | UGACUGACAACUUCUGGAU against PAK6 | -0.344
55 | UUUGCAGUCGCAAUAGUCA against PRKCSH | -0.0915
56 | UCUCCGUCCACAUUUGUUG against NTRK1 | 0.0167
57 | UUGGAGGACAGGUCCAAGU against TSKU | 0.336
58 | UAUUAUCCAGGAUUAAUUC against TMED5 | 0.444
59 | AAAGUUGCAGUUGGUCUCC against ZACN | -3.49
60 | UUAGUUCCAUGCCUUGCUC against ATP6V0A4 | -0.497
61 | UAAGGAUAUUUGCUAAGGC against HMGCLL1 | -0.796
62 | UACAUAGCUGCAUAGACAC against PLPPR5 | -2.18
63 | UUCUGGUUCACCGUCUUCC against SLC13A2 | -1.96
64 | UCAGUUUGUAGUCAGAGCC against AP3S2 | 0.309
65 | UAAUGUCAAAUUUUCCUCC against P2RX7 | -0.332
66 | UUUAUCACCAGGUUAAGCC against GLUD1 | -0.205
67 | UUUGUUCCAAGGCAUUCAC against CCDC129 | 1.07
68 | UUAGAGUUUGCGAAGCAGG against PSG11 | 0.96
69 | UUACAUAUCACGUACAUCC against SENP8 | 0.448

Row | Sequence | seed-corrected z-score
70 | UCUCUUUCCUCUGCGUGCG against GDF7 | -2.92
71 | UCAUUGUCUUCUAUCAAUC against FYN | -0.739
72 | AAUGAGGCAGGCAUGUUGG against PNMT | 1.18
73 | AUCUGUAUUCUCACUAUAG against TTC23 | -1.15
74 | UUUCCGGAUCAGACCGUGC against RPS29 | 1.1
75 | UCAUGUUCAACCCAAACUC against ANKMY1 | -4.15
76 | AACCGAACAAAUGAAUAUC against TIA1 | -1.17
77 | AAUGUCACAAAAGUUCCGU against PGLYRP3 | -0.707
78 | ACAGCUAACAUGGACACUC against SHTN1 | 0.393
79 | UCAUUUUGAAUUGAAGAUG against FAM76A | 0.228
80 | ACUGGUAUUUGACAAGUCC against SGOL2 | -0.0318
81 | UGAAUAUCAACAGUCCCUC against ZNF731P | 0.959
82 | UUUUCUUGCGUAUGAAUUC against ZNF302 | 0.913
83 | UCCGAGUCAAUACUGUAUC against UIMC1 | 0.162
84 | UAUGUAGUUAAGACCAUUC against IRS1 | 0.431
85 | UAUGUGAUUCUGGUGCUUG against LEMD1 | 0.794
86 | UGUUUGAUGACAAGGGUUG against POLE2 | -2.32
87 | UUGUAUACAACCUAUCAAC against B4GALT6 | -0.657
88 | UCAAUGCAAAGGAACACUC against ARFGAP3 | -0.0755
89 | AUACCUGCUAAUGUCAUCC against ERCC6 | -3.8
90 | UAUGCUUUCAAAAGAGUCC against ETS1 | -1.16
91 | UAUUGUCAAAUGAAGGUGG against TREML1 | 0.93
92 | UAUCCAACUAUCUAAACUG against TMEM184C | -16.9

Row | Sequence | seed-corrected z-score
93 | AGUCUUAUCAGCACCCUUU against MTPN | -11.9
94 | UUGUGGUAGAUGGGACUGG against DOK3 | -3.05
95 | UCAAUGACAGCUAAUAGCC against ARL13A | -1.36
96 | UCCCAGUUGUGGAUGAUCC against PLEKHM1 | -0.204
97 | UUUAUAGUCAAUGGUAUUG against TAF1D | -0.19
98 | UUCGUUACAGAACUGACCG against YEATS2 | -0.228
99 | AUUCUGUUCAAACAUCUGG against EXOC3 | -2.38
100 | UUAGUAGUGACAUUUCGGG against MRE11A | -0.0144
101 | UCUAGGAGCAGCGCAACUG against ANKRD29 | -0.882
102 | UGAUUUUCUGCACAAGUCC against NELL2 | 0.658
103 | UUGGGCACAUGCUCUAAGG against SUN2 | 1.57
104 | UCUCUUUUAGGUGGUUUGG against RNPS1P1 | -2.12
105 | AAACUUAGUAGAGUUGUCC against LOC342541 | 0.528
106 | UUAUUGCAGAUCUGGAUCC against CYP2C9 | -2.3
107 | UCUCUAAACAGGUCCCAAG against PDX1 | 0.0859
108 | UCAGAUUUCAGACCGCCCA against LINC00668 | 0.167
109 | UCGAUGUAGAGGAUGCUGA against GDF7 | -2.35
110 | UCACCUUGAAGCUAUAACC against ERCC3 | 0.757
111 | UAAAUAGCAGCAUCUACUC against PPM1E | 0.41
112 | UCAAACACGAUGGAGGUCC against SLC29A4 | -0.131
113 | UGAUGCACGAGAAGAAGCC against KCNK3 | -13.5
114 | UCUUCUCGAACAGAGGUCG against F2 | -0.0868
115 | CUUUCAGCGUGGCUGUUCC against C6orf132 | -4.94

Row | Sequence | seed-corrected z-score
116 | UCUCAUACUUCCCAUGCCC against LSP1 | -0.209
117 | UGUUCAACGAGGGUAUAGC against ZNF416 | 0.828
118 | UGAAUAAUACCUAUAAUCC against OR4F6 | -0.573
119 | AAGUUUUCCAACGUACUCU against IL4 | 0.239
120 | UGUUGGAUAAGGUUAGAAC against ZNF34 | 0.0223
121 | UAAGGGACAUCUAAGGAAC against MAML1 | -1.38
122 | UUCAUGUCCACGUUGACCA against PLCD3 | -0.387
123 | UUUUGGGCCUCUGAACUCC against LCE1B | 0.31
124 | UUAAACUCCACGUCGUCAG against SIRPB1 | -0.756
125 | UAAUCUGCAAGUCAAGUCU against LYSMD2 | -1.06
126 | UAAGUAGAUGGAGGACACC against MRGPRF | -2.16
127 | AUGGUAGACACCUUAGUUC against RPL7P23 | -2.39
128 | UUCUUGAUCUUGGAUCUUU against DLX5 | -0.846
129 | UGUCGAUCUAGGUACUGAC against SART3 | -0.192
130 | AAAGUUCUCAGGGUAGUGG against TOP3B | -0.163
131 | AUUGGAGCAAGACUUUUAG against BDKRB1 | -0.291
132 | UCCCUAACAAAGCAUGUAC against ISL1 | -0.138
133 | AUAGGCUUCGUUAAUGAGC against YJEFN3 | 1.04
